From PubChem
This is a sample that favours compounds with a hit; in the whole collection about 2% have one here.
M4 PAM – CHRM4 positive allosteric modulation; 360,000 tested, 0.4% active; CHO-K1 hM4/Gqi5, Fluo-8 calcium fluorescence, ACh EC20; 0% = ACh EC20, 100% = maximal ACh; activation, % at 3 µM;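 active = activation above its plate's cutoff, the mean activation of sample wells plus 3 SD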
Target sequence (P08173 whole entry, looked up): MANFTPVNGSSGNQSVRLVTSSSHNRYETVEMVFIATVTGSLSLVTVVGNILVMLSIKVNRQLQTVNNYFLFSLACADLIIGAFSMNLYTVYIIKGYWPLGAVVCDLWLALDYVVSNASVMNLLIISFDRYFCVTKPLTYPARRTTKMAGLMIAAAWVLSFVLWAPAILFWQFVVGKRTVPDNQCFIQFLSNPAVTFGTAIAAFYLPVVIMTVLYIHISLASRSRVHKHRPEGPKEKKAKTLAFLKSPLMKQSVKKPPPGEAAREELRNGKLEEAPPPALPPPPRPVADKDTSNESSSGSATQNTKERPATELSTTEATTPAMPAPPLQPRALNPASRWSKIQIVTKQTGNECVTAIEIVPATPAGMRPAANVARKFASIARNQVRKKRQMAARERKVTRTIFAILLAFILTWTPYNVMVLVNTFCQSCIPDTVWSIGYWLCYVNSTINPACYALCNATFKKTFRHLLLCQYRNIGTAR
CHRM4 antagonist – blocks acetylcholine activation of human M4 receptor; P08173; CHO-hM4 cells, ACh EC80, Fluo-8 calcium fluorescence; inhibition, % at 3 µM; 360,000 tested, 0.73% active;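 active = inhibition above its plate's cutoff, the mean inhibition of sample wells plus 3 SD, cut at about 27% in these data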
M1 PAM parental – nonselective activator or artifact in parental CHO-K1 calcium assay | 360,000 tested, 0.02% active | activation, % at 3 µM | ATP EC20, Fluo-8 calcium fluorescence; 0% at ATP EC20, 100% at ATP max;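 active = activation above the run cutoff, the mean activation of all test compounds plus 3 SD, cut at about 40% in these data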;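 note: peak over basal fluorescence ratio in a 140 s read after ATP addition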
M1 ag parental – counter-screen for M1 agonists: effect in parental CHO-K1 cells. Fluo-8 calcium fluorescence; scaled to maximal ATP response, vehicle zero. activation, % at 3 µM. 360,000 tested, 0.48% active; in the data active = activation above about 15%;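 note: untransfected CHO-K1 host cells lacking M1 receptor as counterscreen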
CHRM4 agonist – CHRM4 agonism in calcium assay. P08173. activation, % at 3 µM. 360,000 tested, 0.14% active. AID 624127. CHO-K1 hM4/Gqi5, Fluo-8 calcium fluorescence; vehicle 0%, full acetylcholine response 100%;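 active = activation above the run mean over all test wells plus 3 SD, cut at about 32% in these data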;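 note: peak over basal fluorescence ratio per well then scaled between controls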
CHO-K1 Ca antag – counter-screen for M1 antagonists: effect in parental CHO-K1 cells. ATP-induced calcium, Fluo-8 fluorescence. inhibition, % at 3 µM. 360,000 tested, 0.6% active. AID 602250;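 active = inhibition above a per-plate cutoff, the plate's mean sample inhibition plus 3 SD, cut at about 24% in these data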
Each line names hits and unclear results; the compound was inactive in the other large screens; ! = not confirmed by another sample.

Cc1cccc(C)c1OCC(=O)Nc1ncn[nH]1	none
CCS(=O)c1ccccc1C(=O)OC(C)C(=O)Nc1ccc(S(=O)(=O)N2CCCC2)cc1 (stereo not drawn)	none
Cc1cccc(C)c1NC(=O)c1nc(S(=O)(=O)Cc2ccccc2)ncc1Cl	none
COc1ccccc1NC(=O)C1C2C=CC(C2)C1C(=O)NCc1cccnc1 (stereo not drawn)	CHO-K1 Ca antag 25.6
COc1ccc2nc(C)cc(SCC(=O)O)c2c1	CHO-K1 Ca antag 24!
COc1ccc(/C=C(/C(=O)c2cccs2)N2C=CC=CC2=C(C#N)C#N)cc1	none
Cc1ccc(-n2c(SCC(N)=O)nc(O)cc2=O)cc1	none
Cn1cnnc1Sc1ccc(C(=O)OCC(=O)Nc2cc(Cl)cc(Cl)c2)cc1[N+](=O)[O-]	none
CC1CC(=O)N(c2ccc(Br)cc2)C(=O)C1	none
CCC1CCCCN1CCCNC(=O)CNC(=O)c1nn(-c2ccc(OC)c(Cl)c2)c(=O)c2ccccc12 (stereo not drawn)	CHRM4 antagonist 37
CC1=CC(C)(C)N(C(=O)c2ccccc2)c2ccccc21	none
C[n+]1c2cc(N)ccc2cc2ccc(N)cc21	CHRM4 antagonist 27!, M1 ag parental 210, CHRM4 agonist 94, CHO-K1 Ca antag 25!
COc1cccc(-n2c(SCC(=O)N3CCCCC3)nc3c([nH]c4ccccc43)c2=O)c1	none
COCCCNc1ncnc2sc3c(c12)CCC(C)C3 (stereo not drawn)	CHO-K1 Ca antag 29.7
COc1ccc(CCNC(=O)c2ccc(CSc3ccccc3)o2)cc1	none
C=CCN1CC(=O)N2Cc3[nH]c4ccccc4c3C[C@H]2C1=O	CHRM4 antagonist 43.1
COc1cc(NC(=O)CCN2CCN(C/C=C/c3ccccc3)CC2)cc(OC)c1	none
CC1CN(C(=O)COC(=O)c2cc(Cl)ccc2Cl)CC(C)O1 (stereo not drawn)	none
C[N+]1(C)CCCC(OC(=O)C(O)(c2ccccc2)c2ccccc2)C1 (stereo not drawn)	CHRM4 antagonist 99
Cc1cccc(C)c1-c1ccc(CN2C(CC(C)C)C(=O)N(Cc3cn(CCO)nn3)CCS2(=O)=O)cc1 (stereo not drawn)	CHRM4 antagonist 28.3
Cc1cccn2cc(CNC(=O)c3ccc(Br)o3)nc12	none
Cc1csc2c(SCC(=O)NNS(=O)(=O)c3cccc(C(F)(F)F)c3)ncnc12	none
O=C(CNC(=O)c1nc[nH]c1C(=O)N1CCNCC1)OCc1ccccc1	none
CCc1ccc(CN2CCC(Oc3ccc(C(=O)N4CCCC4)cc3)CC2)cc1	CHRM4 antagonist 36
Cc1ccccc1C1c2[nH]c3ccccc3c2CCN1CCCn1cccn1 (stereo not drawn)	CHRM4 antagonist 61.0
COc1ccccc1NC(=O)C1CCCN(c2nc(C)cc(C)n2)C1 (stereo not drawn)	M4 PAM 17.2
OC[C@@H]1CN(Cc2ccc(-c3ccccc3)cc2)C[C@H](n2cnc3c(NCc4ccco4)ncnc32)O1	CHRM4 antagonist 29.0, CHO-K1 Ca antag 24.8
Cc1cc(NC(=O)CSc2nc(-c3ccccc3)c(C#N)c(=O)[nH]2)no1	M4 PAM 21
CC(=O)OCC(=O)C1(O)CCC2C3CCC4=CC(=O)CCC4(C)C3C(O)CC21C (stereo not drawn)	none
Cc1ccc(CN2CCN(Cc3cnc(N(C)C)s3)CC2CCO)o1 (stereo not drawn)	none
Cc1ccc(-c2ccc(=O)n(CCC(=O)N3CCN(c4cccc(C)c4)C(C)C3)n2)cc1 (stereo not drawn)	none
O=C(NNC(=O)c1cc(-c2cccnc2)nc2ccccc12)Nc1ccc(Cl)cc1	CHRM4 antagonist 30, CHO-K1 Ca antag 29
CC(OC(=O)c1ccc(NC(=O)CC#N)cc1)C(=O)Nc1ccc2c(c1)OCCO2 (stereo not drawn)	none
CCN(CC)c1c(C)nc2ccc(C(=O)NCc3ccc4c(c3)OCO4)cn12	none
CC(=O)Oc1c2occc2cc2ccc(=O)oc12	none
Nc1ccc2ccc(O)cc2c1	none
CCC(C)c1ccccc1NC(=O)C(C)OC(=O)CN1C(=O)NC(C)(C)C1=O (stereo not drawn)	M4 PAM 26.4
COC(=O)C(CC(=O)c1ccc(C)cc1)n1nc(C)cc1C (stereo not drawn)	M1 ag parental 16
O=C1[C@@H]2Cc3c([nH]c4ccccc34)CN2C(=O)CN1CCCO	none
Cc1ccc(S(=O)(=O)N2CCOCC2)cc1C(=O)O	none
CCCC(=O)OCC(=O)Nc1ccc([N+](=O)[O-])cc1C#N	CHO-K1 Ca antag 26
O=c1c2ccccc2sc2ccccc12	none
Cc1nnc(SCC(=O)NC2CCS(=O)(=O)C2)n1-c1ccccc1 (stereo not drawn)	none
COCCNC(=S)N(CCCO)Cc1cc2cc3c(cc2[nH]c1=O)OCCO3	CHO-K1 Ca antag 25.9
COC(=O)c1cc(OC)c(OC)cc1NC(=O)c1ccc(OC)cc1	M1 ag parental 20, CHO-K1 Ca antag 26
CCOc1ccccc1C(=O)OC(C)C(=O)Nc1ccc(S(=O)(=O)N2CCCC2)cc1 (stereo not drawn)	CHO-K1 Ca antag 25.3
Nc1ccn(Cc2ccccc2F)n1	none
Cc1cc(C)n2nc(SCCOc3ccccc3)nc2n1	M4 PAM 21.4
CC(=O)Nc1ccc(S(=O)(=O)NC2=C(N3CCN(Cc4ccccc4)CC3)C(=O)c3ccccc3C2=O)cc1	CHRM4 antagonist 31.1!
Cc1sc2ncnc(SCC(=O)Nc3ccc(S(=O)(=O)N4CCOCC4)cc3)c2c1C	none
COc1ccc(CNc2ncnc3sccc23)cc1	none
Cc1ccc2c(c1)/C(=N/OS(=O)(=O)c1ccccc1)CCS2	none
COc1ccc(N2C(=O)CC(Nc3cccc([N+](=O)[O-])c3)C2=O)cc1 (stereo not drawn)	none
O=C(NCCn1cccn1)C1CCC(=O)N(CCc2cccc(F)c2)C1 (stereo not drawn)	none
COc1ccc(C(=O)OCC(=O)Nc2ccc(OC(F)F)cc2)c(OC)c1	CHO-K1 Ca antag 25
Nc1cccc2c1C(=O)N(C(=O)c1cccc(S(=O)(=O)N3CCCCCC3)c1)C2=O	CHO-K1 Ca antag 28.5
Cc1ccc(OS(=O)(=O)c2c(C)nn(C)c2Cl)c(C)c1	CHRM4 antagonist 43
CC(=O)Nc1ccc(NC(=O)C(C)OC(=O)c2ccc3c(c2)OCCO3)cc1 (stereo not drawn)	M4 PAM 32
CN(C)/C=N/c1ncc(C(=O)c2ccc3ccccc3c2)s1	none
COC(=O)c1ccccc1NC(=O)CCc1ccccc1	CHO-K1 Ca antag 24.1
COc1ccc(NC(=O)c2ccccc2OCc2ccc(F)cc2)c(OC)c1	M1 PAM parental 43
Cc1ccc(C2NC(=O)c3ccccc3O2)cc1 (stereo not drawn)	M1 ag parental 19
CSc1ccc(/C=c2\s/c(=C\C(=O)C(C)(C)C)n(CC(=O)NCCC3=CCCCC3)c2=O)cc1	none
